Reference: PubChem BioAssay (NCI)
This is part of a sample that, as a whole, favours compounds with a hit. Of some 79,000 tested, about 15% had one in any assay. No stated cut-off is given here; in the data, active means growth inhibition above about 70%; inactive means the rest.

Legend:
[1] = NCI Yeast Anticancer Drug Screen. Data for the rad50 strain (AID 155);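 further: 0% = growth of vehicle-only cultures of the same strain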; details: S. cerevisiae rad50 strain growth inhibition; at 50.0 µM; hits give high values
In short: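 Genetically altered yeast (DNA repair pathway); compound treatment; growth inhibition vs vehicle ctrl.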

[2] = NCI Yeast Anticancer Drug Screen. Data for the mec2-1 strain (AID 157); details: S. cerevisiae mec2-1 strain, at 50.0 µM, hits give high values
In short: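 Each compound was tested on mec2-1 yeast, a strain altered in DNA damage repair or cell cycle control. Growth inhibition is reported relative to vehicle.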

[3] = NCI Yeast Anticancer Drug Screen. Data for the sgs1 mgt1 strain (AID 161);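 further: 0% = growth of cultures given vehicle only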; details: S. cerevisiae sgs1 mgt1 strain, at 50.0 µM, hits give high values
In short: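 Genetically altered yeast, compound exposure, growth inhibition relative to vehicle.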

[4] = NCI Yeast Anticancer Drug Screen. Data for the cln2 rad14 strain (AID 165);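 further: 0% = growth equal to vehicle treated cultures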; details: S. cerevisiae cln2 rad14 strain, at 50.0 µM, hits give high values
In short: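 Test compounds were added to cln2 rad14 yeast cultures; inhibition of growth was then determined by comparison with vehicle treatment.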

[5] = NCI Yeast Anticancer Drug Screen. Data for the bub3 strain (AID 167); details: S. cerevisiae bub3 mutant strain, at 50.0 µM, hits give high values
In short: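 Yeast carrying a defined mutation is treated with each compound, and growth is compared with that of vehicle-exposed cells to give inhibition.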

[6] = NCI Yeast Anticancer Drug Screen. Data for the mlh1 rad18 strain (AID 175); details: S. cerevisiae mlh1 rad18 strain growth inhibition; at 50.0 µM; hits give high values
In short: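 Inhibition values reflect reduced growth of mutant yeast versus vehicle-treated controls following compound exposure; the mutations affect DNA damage repair.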

Measured: growth inhibition

CN1CCC(=C2c3ccccc3CC(O)c3sccc32)CC1 (stereo not given)
inactive: [1] 24.2% | [2] 5.7% | [3] -16.6% | [4] 3.5% | [5] 9.2% | [6] 39%

COc1cc(C(C#N)NNC(=O)Cc2ccccc2)cc(OC)c1OC (stereo not given)
inactive: [1] -18.9% | [2] -54.1% | [3] -53.9% | [4] 18.5% | [5] -45.8% | [6] -49.8%

O=C(Nc1nc2c(ncn2C2OC(CO)C(O)C2O)c(=O)[nH]1)c1ccccc1 (stereo not given)
inactive: [1] 2.45% | [2] -26.9% | [3] -20.2% | [4] 11.6% | [5] 12.7% | [6] 15.6%

Cc1ccc(S(=O)(=O)NC(=O)NC23CC4CC(CC(F)(C4)C2)C3)cc1
inactive: [1] 37.9% | [2] 21.4% | [3] -13.6% | [4] 9.5% | [5] 13.8% | [6] 2.1%

Cc1ccc(C(=O)OC[C@H]2CC[C@@H](n3cc(N(C)C4CCCCC4)c(=O)[nH]c3=O)O2)cc1
inactive: [1] 2.4% | [2] -32.2% | [3] 8.7% | [4] 14.5% | [5] -2.15% | [6] 31.8%

CC(C)=CCCC(C)(O)C1CC=C(C)CC1 (stereo not given)
inactive: [1] 0.5% | [2] -18.8% | [3] -2.6% | [4] 3.05% | [5] -13.9% | [6] -7.65%

CCOC(=O)c1ccc(NC(=S)N2CCOCC2)cc1
inactive: [1] 13.1% | [2] 6.8% | [3] 14.8% | [4] 8.7% | [5] 2.55% | [6] -2.8%

NCCN1C(=O)c2ccccc2C1(O)c1ccc(Cl)cc1 (stereo not given)
inactive: [1] -6.25% | [2] -35.4% | [3] -7% | [4] -4.6% | [5] -14.9% | [6] -0.65%

CC(=O)Nc1cc(Br)cc2c1-c1ccc(Br)cc1C2
inactive: [1] 36.7% | [2] 14.7% | [3] 16.2% | [4] 8.2% | [5] 5.3% | [6] 23.4%

O=C1C=CC(=O)N1CCCCN1C(=O)C=CC1=O
inactive: [1] 18.8% | [2] 3.75% | [3] -17.9% | [4] -20.1% | [5] -14.4% | [6] -11.9%

COc1cccc(C2=CCCCCC2)c1OC
inactive: [1] 1.15% | [2] -12.8% | [3] -9.45% | [4] -23% | [5] -15.9% | [6] 4.3%

CC1(c2ccc(Cl)cc2)NC(=O)N(CC(=O)Nc2ccccc2)C1=O (stereo not given)
inactive: [1] 7.1% | [2] 13.9% | [3] 2.65% | [4] -7.95% | [5] -12.1% | [6] 14.2%

CCOC(=O)CNC=O
inactive: [1] 33.5% | [2] -6.1% | [3] -2.7% | [4] 26.4% | [5] -1.8% | [6] 8.55%

CCOC(=O)c1c(C(=O)OC)nc2n1-c1ccccc1OC2
inactive: [1] -16.2% | [2] -36.1% | [3] -14.4% | [4] -17.8% | [5] -17.4% | [6] -0.7%

CCOC1=C2C(C)(CCC3[C@@]4(C)C=CC(=O)C(C)(C)C4CC(O)[C@@]23C)C(c2ccoc2)C1=O (stereo not given in full)
inactive: [1] 54% | [2] 31% | [3] 45.5% | [4] 45.3% | [5] 20.1% | [6] 30.8%

Cc1noc(C)c1CCCOC1COc2ccccc2OCCOCCOc2ccccc2OC1
inactive: [1] -4.7% | [2] -7.15% | [3] -5.8% | [4] -21.1% | [5] -9.15% | [6] -5.25%

Cc1ccc2c(c1)C(=Nc1ccc(Cl)cc1)C(=O)N2
inactive: [1] -1.6% | [2] 1.7% | [3] 1.75% | [4] -0.55% | [5] 18.9% | [6] 13.1%

NC(N)=NC(N)=Nc1ccccc1Br
inactive: [1] -20.9% | [2] -19.5% | [3] -4.4% | [4] -26.1% | [5] 7.05% | [6] -3.85%

O=C1c2c(ccc3c2CCCC3)CC12Cc1ccc3c(c1C2=O)CCCC3
inactive: [1] 20.1% | [2] 13.8% | [3] -0.85% | [4] 23.9% | [5] 7% | [6] 12.1%

CCCCC(N)CSSCC(N)CCCC (stereo not given)
inactive: [1] -20.8% | [2] -44% | [3] -23.3% | [4] -20.1% | [5] -50.6% | [6] -35.6%

NC(=O)c1ccccc1NC(=O)C(=O)C(C(=O)c1ccc2ccccc2c1)C1OC(=O)c2ccccc21 (stereo not given)
inactive: [1] 0.7% | [2] -2.15% | [3] 10.6% | [4] -44.6% | [5] 15.4% | [6] 9.15%

Cn1c(=O)c2[nH]c(SCc3cccnc3)nc2n(C)c1=O
inactive: [1] -4.35% | [2] -11.1% | [3] 6.85% | [4] -44.9% | [5] 4.7% | [6] -10.6%

C=CCNC(=O)CS(=O)(=O)c1ccc(C)cc1
inactive: [1] 0.1% | [2] -10.3% | [3] -0.35% | [4] 15.3% | [5] 3.05% | [6] 10.6%

N#Cc1cc(N2CCCCC2)ccc1[N+](=O)[O-]
inactive: [1] 2.6% | [2] -8.35% | [3] -6.2% | [4] -18.1% | [5] -4.5% | [6] -0.4%

COc1c(O)cc2oc(-c3ccc(O)cc3)cc(=O)c2c1O
inactive: [1] 11% | [2] -5.7% | [3] 29.8% | [4] 10.8% | [5] 16.2% | [6] -0.05%

O=C(NC1CCCCC1)/C(=C\c1ccc(/C=C(/NC(=O)c2ccccc2)C(=O)NC2CCCCC2)cc1)NC(=O)c1ccccc1
inactive: [1] -9.95% | [2] -26.9% | [3] 9.5% | [4] -34.5% | [5] -22.6% | [6] -20.8%

O=C1OC(c2cccc(Cl)c2)=N/C1=C\c1cc(Br)ccc1O
inactive: [1] 20.6% | [2] 5.7% | [3] 27.8% | [4] 5.2% | [5] -0.4% | [6] 5.95%

Cc1ccc(NC(=S)NC2CCCCC2)cc1Cl
inactive: [1] -2.4% | [2] 43% | [3] 29.4% | [4] -24.9% | [5] 42.3% | [6] 26.6%

O=C1/C(=C/c2ccccc2)CCc2ccc([N+](=O)[O-])cc21
inactive: [1] -2.9% | [2] -1.85% | [3] 8.25% | [4] 4.1% | [5] 0.95% | [6] -26.4%

CN(C)CCNC(=O)c1ccc2nc3c(nc2c1)C(=O)c1ccccc1-3
inactive: [1] -9.4% | [2] -2.85% | [3] 31.3% | [4] 36.8% | [5] 3.6% | [6] 15.9%

Oc1ccc(O)c(-n2cccn2)c1-n1cccn1
inactive: [1] -0.85% | [2] -4.55% | [3] -1.6% | [4] 6.3% | [5] 0% | [6] -2.75%

N#C/C(=C(/Cc1ccc(F)cc1)NP(=O)(c1ccccc1)c1ccccc1)c1ccc(F)cc1
inactive: [1] 10.9% | [2] -3.7% | [3] -10.4% | [4] 0.8% | [5] 2.6% | [6] -2.35%

Cc1cccc2nnc(CCCc3nnc4cccc(C)n34)n12
inactive: [1] -0.85% | [2] 1.85% | [3] -22.1% | [4] -34.4% | [5] -8.8% | [6] -6.3%

Cc1nc2cc(N)c(Cl)cc2[nH]1
inactive: [1] -6.5% | [2] 14.8% | [3] 9.95% | [4] -7.15% | [5] 10.5% | [6] -0.6%

C1=C(N2CCOCC2)/C(=C2\SC(=Nc3ccccc3)C(=Nc3ccccc3)N2c2ccccc2)CC1
inactive: [1] -5.8% | [2] -5.4% | [3] -7.65% | [4] 14.3% | [5] -5.35% | [6] -28.6%

CCN(CC)N=Nc1ccc(S(N)(=O)=O)cc1
inactive: [1] 8.25% | [2] 12.6% | [3] 16.1% | [4] 38% | [5] -5.1% | [6] 14.6%

O=C1C2CCCC2C1(c1ccccc1)c1ccccc1 (stereo not given)
inactive: [1] -7.25% | [2] 38.6% | [3] 64.2% | [4] -36.4% | [5] 49.9% | [6] 10.8%

CCOC(N)=C(C#N)C#N
inactive: [1] 12.6% | [2] 15.1% | [3] 3.45% | [4] 21.4% | [5] 23.1% | [6] 11.8%

CC1(C)CCCC2(C)[C@@H]1CC[C@]13C[C@](C)(CC[C@@H]21)[C@@H]3CO (stereo not given in full)
inactive: [1] -17.8% | [2] -2.9% | [3] -22.6% | [4] -3.35% | [5] -32.1% | [6] -19.9%

CCCCCCCCCCCCOc1cccc(OCCCCCCCCCCCC)c1
inactive: [1] 29.4% | [2] -4.75% | [3] 21.8% | [4] -41.1% | [5] -1.9% | [6] -19.1%
